Data: PubChem BioAssay (Tox21)
Results filed as inconclusive are left out. Active and inactive are the calls of the source. Unless noted, calls follow the shape of the dose curve; as a rule, active = well fitted curve in the direction sought with a large enough effect in the repeat runs; inconclusive = weak or mixed curves; inactive = no such curve, though single readings can be large; an effect the other way counts as inactive or inconclusive.

Experiments:
[1] = qHTS RealTime-Glo MT Cell Viability Assay in HEK293 cells - 0 hour (AID 1224880); also: top concentration of the series differs between compounds; nearly all actives have a fitted effect of over 45% in size
Procedure, shortened: (§1)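 Luminescence readout at each listed time point; HEK293, 600 cells/well, RealTime-Glo MT reagent added with cells; compounds pinned (23 nL in DMSO) after 5 h at 37 C; continuous culture at 37 C.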

[2] = A CellTox Green Cytotoxicity Assay to monitor cytotoxicity in HEK293 cells - 32 hour (AID 1224881); also: nearly all actives have a fitted effect of over 40% in size
Procedure, shortened: (§2)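 Read-out: fluorescence of a cell-impermeant cyanine dye staining DNA of dead cells, proportional to cytotoxicity. HEK293, 600 cells/well with reagent, compound (23 nL DMSO) added after 5 h; reads at 0, 8, 16, 24, 32, 40 h.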

[3] = A CellTox Green Cytotoxicity Assay to monitor cytotoxicity in HepG2 cells - 0 hour (AID 1224882); also: nearly all actives have a fitted effect of over 35% in size
Procedure, shortened: (§3)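 HepG2, 600 cells/well premixed w/ CellTox Green; 5 h settle, 37 C/5% CO2; pintool cpd add (DMSO); 37 C, 40 h; fluorescence read at 0, 8, 16, 24, 32, 40 h.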

[4] = A CellTox Green Cytotoxicity Assay to monitor cytotoxicity in HepG2 cells - 32 hour (AID 1224883); also: nearly all actives have a fitted effect of over 50% in size
Procedure, shortened: as §3

[5] = A CellTox Green Cytotoxicity Assay to monitor cytotoxicity in HEK293 cells - 8 hour (AID 1224884); also: nearly all actives have a fitted effect of over 35% in size
Procedure, shortened: as §2

[6] = qHTS RealTime-Glo MT Cell Viability Assay in HepG2 cells - 16 hour (AID 1224885); also: nearly all actives have a fitted effect of over 50% in size
Procedure, shortened: (§4)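 Cell number in HepG2 cultures estimated from NanoLuc luminescence generated by metabolic reduction of a prosubstrate by living cells. The homogeneous, nonlytic format allowed repeated reads at 0, 8, 16, 24, 32 and 40 h of compound exposure.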

[7] = qHTS RealTime-Glo MT Cell Viability Assay in HEK293 cells - 24 hour (AID 1224886); also: top concentration of the series differs between compounds; nearly all actives have a fitted effect of over 50% in size
Procedure, shortened: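 Homogeneous bioluminescent viability format in HEK293 cells (600 cells/well). Following 5 h at 37 C/5% CO2, 23 nL compound was pintooled; the signal was measured repeatedly during 40 h incubation.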

[8] = qHTS RealTime-Glo MT Cell Viability Assay in HEK293 cells - 8 hour (AID 1224887); also: top concentration of the series differs between compounds; nearly all actives have a fitted effect of over 50% in size
Procedure, shortened: as §1

[9] = A CellTox Green Cytotoxicity Assay to monitor cytotoxicity in HEK293 cells - 16 hour (AID 1224888); also: nearly all actives have a fitted effect of over 35% in size
Procedure, shortened: as §2

[10] = A CellTox Green Cytotoxicity Assay to monitor cytotoxicity in HepG2 cells - 8 hour (AID 1224890); also: nearly all actives have a fitted effect of over 45% in size
Procedure, shortened: as §3

[11] = qHTS assay to identify small molecule antagonists of the estrogen receptor alpha (ER-alpha) signaling pathway using the BG1 cell line in the presence of 0.1 nM 17-beta-estradiol - cell viability counter screen (AID 1259241); also: nearly all actives have a fitted effect of over 40% in size
Procedure, shortened: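 VM7Luc4E2, 4,000 cells/well, phenol red-free medium + 10% charcoal-stripped FBS; 24 hr plating; cpd + 0.1 nM E2 final, 22 hr 37C/5% CO2; CellTiter-Fluor 30 min, fluorescence.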

[12] = qHTS assay to identify small molecule antagonists of the androgen receptor (AR) signaling pathway using the MDA cell line in the presence of 0.5 nM R1881 - cell viability counter screen (AID 1259242); also: nearly all actives have a fitted effect of over 45% in size
Procedure, shortened: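 Live-cell protease fluorescence, CellTiter-Fluor, 30 min at 37C. Cells: MDA-kb2, 3,000/well, preincubated 5 hr. Compounds plus 0.5 nM R1881 final, 16 hr, 37C, 0% CO2.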

[13] = qHTS assay to identify small molecule phospholipidosis (PLD) inducers (AID 1259344; active = well fitted curve in the direction sought with a large enough effect; an effect the other way counts as inactive or inconclusive)
Procedure, shortened: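 After 4 h attachment on collagen I, HepG2 cells were dosed with compound alongside LipidTOX Red, kept 24 h at 37 C, fixed, and imaged for lamellar phospholipid pits.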

[14] = qHTS assay to identify small molecule HDAC inhibitors (AID 1259364);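 also: wild-type HCT-116 cells with endogenous class I/II HDAC activity; top concentration of the series differs between compounds; nearly all actives have a fitted effect of over 45% in size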
Procedure, shortened: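 HCT-116 (wild type), 1,500 cells/well, overnight; compound 2 hr 37C 5% CO2; HDAC-Glo I/II reagent 30 min RT; luminescence readout.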

[15] = qHTS assay to identify small molecule HDAC inhibitors - cell viability counter screen (AID 1259365)
Procedure, shortened: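 Luminescence from CellTiter-Glo, developed 30min at room temperature, reports viability of wild-type HCT-116 cells treated 2hr with compounds at 37 C and 5% CO2 after overnight plating.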

[16] = qHTS assay to identify small molecule agonists of the sonic hedgehog signaling (Shh) pathway - cell viability counter screen (AID 1259366); also: nearly all actives have a fitted effect of over 50% in size
Procedure, shortened: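 Cytotoxicity counter screen run in the same wells as the Shh reporter assay. NIH/3T3 cells carrying a Gli1 response element–driven luciferase were treated with DMSO-dissolved compounds for 24hr, and live-cell protease activity was measured with CellTiter-Fluor.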

[17] = qHTS assay to identify small molecule antagonists of the sonic hedgehog signaling (Shh) pathway - cell viability counter screen (AID 1259367); also: nearly all actives have a fitted effect of over 55% in size; also: potency is read from the fitted curve at half-maximal effect
Procedure, shortened: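 Conditioned medium drove Shh signaling in 3T3 Gli1-Luc cells exposed to compounds at 37C and 5% CO2. Viability was determined from CellTiter-Fluor fluorescence, with reagent incubated 1 hr after 23 hr of treatment.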

[18] = qHTS RealTime-Glo MT Cell Viability Assay in HepG2 cells - 0 hour (AID 1224889); also: nearly all actives have a fitted effect of over 50% in size
Procedure, shortened: as §4

[19] = biological target: Androgen receptor (Homo sapiens) (UniProt P10275); assay: qHTS assay to identify small molecule antagonists of the androgen receptor (AR) signaling pathway using the MDA cell line in the presence of 0.5 nM R1881 (AID 1259243); also: nearly all actives have a fitted effect of over 50% in size
Chain of Androgen receptor (Homo sapiens) (P10275 whole entry, looked up): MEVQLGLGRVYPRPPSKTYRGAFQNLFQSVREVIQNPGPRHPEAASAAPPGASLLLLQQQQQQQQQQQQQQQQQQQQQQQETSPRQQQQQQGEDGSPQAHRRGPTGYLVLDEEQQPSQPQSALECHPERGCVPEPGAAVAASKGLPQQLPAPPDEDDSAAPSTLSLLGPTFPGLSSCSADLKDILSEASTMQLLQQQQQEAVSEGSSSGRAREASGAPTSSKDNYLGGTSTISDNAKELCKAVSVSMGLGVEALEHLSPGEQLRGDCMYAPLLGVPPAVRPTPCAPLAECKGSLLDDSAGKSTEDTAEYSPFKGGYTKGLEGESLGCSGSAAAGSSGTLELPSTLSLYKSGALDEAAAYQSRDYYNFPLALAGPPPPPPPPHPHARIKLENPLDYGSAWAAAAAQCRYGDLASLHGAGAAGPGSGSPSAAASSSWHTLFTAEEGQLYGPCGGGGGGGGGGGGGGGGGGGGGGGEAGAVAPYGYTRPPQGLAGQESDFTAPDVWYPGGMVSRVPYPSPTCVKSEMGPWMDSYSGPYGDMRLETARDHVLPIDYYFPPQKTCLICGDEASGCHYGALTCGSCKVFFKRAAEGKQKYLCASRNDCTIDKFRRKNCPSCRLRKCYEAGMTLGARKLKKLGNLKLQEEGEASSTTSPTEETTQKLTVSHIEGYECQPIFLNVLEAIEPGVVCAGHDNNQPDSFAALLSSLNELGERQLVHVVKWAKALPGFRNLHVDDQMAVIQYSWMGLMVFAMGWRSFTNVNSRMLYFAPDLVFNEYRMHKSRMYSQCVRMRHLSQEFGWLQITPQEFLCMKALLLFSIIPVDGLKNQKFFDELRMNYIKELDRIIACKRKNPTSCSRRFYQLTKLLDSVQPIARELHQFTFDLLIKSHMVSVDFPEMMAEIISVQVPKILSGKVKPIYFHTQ
Procedure, shortened: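 MDA-kb2, MMTV-luc (AR/GR elements); 3,000 cells/well; cpd + 0.5 nM R1881 final; 16 hr 37C, 0% CO2; ONE-Glo 30 min RT; luminescence.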

[20] = biological target: Estrogen receptor (Homo sapiens) (UniProt P03372); assay: qHTS assay to identify small molecule antagonists of the estrogen receptor alpha (ER-alpha) signaling pathway using the BG1 cell line in the presence of 0.1 nM 17-beta-estradiol (AID 1259244); also: nearly all actives have a fitted effect of over 50% in size
Chain of Estrogen receptor (Homo sapiens) (P03372 whole entry, looked up): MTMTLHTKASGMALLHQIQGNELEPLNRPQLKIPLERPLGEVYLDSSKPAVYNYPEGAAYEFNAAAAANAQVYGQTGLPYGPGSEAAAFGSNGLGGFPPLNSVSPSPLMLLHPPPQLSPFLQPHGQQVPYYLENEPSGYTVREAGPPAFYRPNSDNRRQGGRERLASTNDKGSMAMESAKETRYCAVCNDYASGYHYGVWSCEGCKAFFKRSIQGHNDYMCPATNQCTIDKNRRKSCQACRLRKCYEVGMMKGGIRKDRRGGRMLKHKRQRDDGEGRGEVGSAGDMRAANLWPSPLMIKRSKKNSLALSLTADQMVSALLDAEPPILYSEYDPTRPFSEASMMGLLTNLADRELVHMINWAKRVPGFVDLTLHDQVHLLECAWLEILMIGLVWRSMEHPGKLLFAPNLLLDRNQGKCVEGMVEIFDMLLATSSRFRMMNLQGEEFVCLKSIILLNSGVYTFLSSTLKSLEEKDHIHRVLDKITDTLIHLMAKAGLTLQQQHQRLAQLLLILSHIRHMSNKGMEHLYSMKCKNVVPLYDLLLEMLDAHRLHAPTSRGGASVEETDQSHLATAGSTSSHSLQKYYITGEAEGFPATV
Procedure, shortened: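 Luminescence after ONE-Glo (30 min, room temperature) measured ERE-luciferase activity in VM7Luc4E2 cells treated 22 h with compound and 0.1 nM final 17beta-estradiol as stimulator.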

Measured: Potency

CC(=O)OCC[N+](C)(C)C
inactive: [1] | [2] | [3] | [4] | [5] | [6] | [7] | [8] | [9] | [10] | [11] | [12] | [13] | [14] | [15] | [16] | [17]

CCCCN(CCN(CCCC)C(=O)N1CCOCC1)C(=O)N1CCOCC1
inactive: [1] | [2] | [3] | [4] | [5] | [6] | [7] | [8] | [18] | [10] | [11] | [12] | [19] | [20] | [14] | [15] | [16]
active: [17] 26.6 µM

c1ccc2sc(SN(C3CCCCC3)C3CCCCC3)nc2c1
inactive: [1] | [2] | [3] | [4] | [5] | [6] | [7] | [8] | [9] | [10] | [11] | [12] | [20] | [14] | [15] | [16] | [17]

CN1C(=O)OC(C)(C)C1=O
inactive: [1] | [2] | [3] | [4] | [5] | [6] | [7] | [8] | [9] | [10] | [11] | [12] | [20] | [13] | [15] | [16] | [17]

CCCCN(CCCC)C(C(N)=O)c1ccc(OC)cc1 (configuration not stated)
inactive: [1] | [2] | [3] | [4] | [5] | [6] | [7] | [8] | [18] | [10] | [11] | [12] | [14] | [17]

CC1(C)S[C@@H]2[C@H](NC(=O)C(c3ccccc3)S(=O)(=O)O)C(=O)N2[C@H]1C(=O)O (some centres not stated)
inactive: [1] | [2] | [3] | [4] | [5] | [6] | [7] | [8] | [18] | [10] | [11] | [12] | [20] | [13] | [14] | [15] | [16] | [17]

C=C(C)C(=O)OCCOCCOC(=O)C(=C)C
inactive: [1] | [2] | [3] | [4] | [5] | [6] | [7] | [8] | [9] | [18] | [10] | [11] | [12] | [14] | [15] | [17]
